These results are taken from PubChem BioAssay (NCATS).

Results filed as inconclusive are left out. Activity calls are given as the source filed them. Calls follow the shape of the dose curve; as a rule, active = well fitted cell-killing curve with a large enough effect; inconclusive = small, poorly fitted or top-dose-only effect, or effect the other way; inactive = flat fitted curve, though single readings scatter.
% is scaled to controls: 0 for no effect and ±100 for the full control effect.

This test is described as follows: qHTS for Inhibitors of ATXN expression: Validation of Cytotoxic Assay (AID 588349). Particulars: cytotoxicity counter-screen for ATXN expression inhibitors, cell viability; series mostly up to 57.1 µM; activity change, negative = cytotoxicity: at the top concentration. An excerpt: Spinocerebellar ataxia type 2 (SCA2) is a multisystem neurodegenerative disease caused by a dominantly-acting mutation leading to expansion of a polyQ domain in the ataxin-2 protein (ATXN2). SCA2 patients develop progressive ataxia and later lose function in other neuronal systems. Prominent parkinsonian signs develop in some patients. Similar to many neurodegenerative disorders, no symptomatic or disease-modifying treatments are known.
The primary objective of project is to identify compounds inhibiting ATXN2 expression and to test them for efficacy in SCA2 mouse models. To this end, in a collaboration between Dr. Daniel Scoles and scientists at NCGC, a cell-based assay adapted to high-throughput screening has been developed to screen the NIH Molecular Libraries Small Molecule Repository (MLSMR). Confirmed qHTS active compounds will be tested for toxicity against the human neuron-like SH-SY5Y cell line. This line is the parental cell type used to generate the transgenic line used in the primary assay, and so should provide an isogenic control to test the inherent toxicity of qHTS actives.
NIH Chemical Genomics Center [NCGC]
NIH Molecular Libraries Probe Centers Network [MLPCN]
Assay Submitter (PI): Stefan Pulst and Daniel Scoles, University of Utah
HEK293 cultured cells will be dosed with titrated compounds and incubated for 72 hr at 37 degrees C. Toxicity will be assessed using the CellTiter Glo kit (Promega), which uses intracellular ATP concentration as a viability marker.
For the compound `NC12CC3CC(CC(C3)C1)C2`, the “activity change, negative = cytotoxicity” value is -4.48% (inactive). For `O=C(C1CCCCC1)N1CC(=O)N2CCc3ccccc3C2C1` (stereo not given), the “activity change, negative = cytotoxicity” value was -21.2% (inactive). `O=c1c(-c2ccc(O)cc2)coc2cc(O)cc(O)c12`: the “activity change, negative = cytotoxicity” value was -14.9% (inactive).

`CC(C(=O)O)c1cccc(C(=O)c2ccccc2)c1` (stereo not given): the “activity change, negative = cytotoxicity” value was -7.32% (inactive).

As for `Nc1ccn([C@H]2CC[C@@H](CO)O2)c(=O)n1`, the “activity change, negative = cytotoxicity” value was 0.333% (inactive).

For `CC(C)Cc1ccc(C(C)C(=O)O)cc1` (stereo not given), the “activity change, negative = cytotoxicity” value was -15.5% (inactive). For the compound `CC(C)NCC(O)COc1ccc(CCOCC2CC2)cc1` (stereo not given), the “activity change, negative = cytotoxicity” value was -24.8% (inactive).

For `CCOC(=O)C(C)(C)Oc1ccc(Cl)cc1`, the “activity change, negative = cytotoxicity” value was -2.03% (inactive). The same measure, in the same setting: as for `COc1ccc(C2CNC(=O)C2)cc1OC1CCCC1` (stereo not given), the figure is -19.6% (inactive); as for `CCc1cccc2c3c([nH]c12)C(CC)(CC(=O)O)OCC3` (stereo not given), -3.26% (inactive); as for `CN1CCC(=C2c3ccccc3C=Cc3ccccc32)CC1`, -28.8% (inactive). `CC(COc1ccccc1)N(CCCl)Cc1ccccc1` (stereo not given): the “activity change, negative = cytotoxicity” value was -1.3% (inactive). The same measure, in the same setting: then `O=c1c(O)c(-c2ccc(O)c(O)c2)oc2cc(O)cc(O)c12`, with -28.8% (inactive); and `Cc1cc(C(C)(C)C)c(O)c(C)c1CC1=NCCN1`, with -20.5% (inactive). Same read-out and setting: as for `CC1COc2c(N3CCN(C)CC3)c(F)cc3c(=O)c(C(=O)O)cn1c23` (stereo not given), the figure is -2.47% (inactive); as for `CC(C)(Oc1ccc(C2CC2(Cl)Cl)cc1)C(=O)O` (stereo not given), -4.93% (inactive); as for `NC(CO)C(=O)NNCc1ccc(O)c(O)c1O` (stereo not given), -14% (inactive). With `COc1ccc2[nH]cc(CCNC(C)=O)c2c1`, the “activity change, negative = cytotoxicity” value was -5.64% (inactive).

In the case of `NCCS(=O)(=O)O`, the “activity change, negative = cytotoxicity” value is -7.47% (inactive).

With `COc1ccc2c(c1)c(CC(=O)O)c(C)n2C(=O)c1ccc(Cl)cc1`, the “activity change, negative = cytotoxicity” value is -18.8% (inactive). Still for that read-out and setting: then `NC(=O)OCC(COC(N)=O)c1ccccc1`, with -7.17% (inactive); and `COc1cc2nc(N(C)CCCNC(=O)C3CCCO3)nc(N)c2cc1OC` (stereo not given), with -14% (inactive); and `NS(=O)(=O)c1cc2c(cc1Cl)NCNS2(=O)=O`, with -15.2% (inactive). In the case of `CN1C(C(=O)Nc2ccccn2)=C(O)c2ccccc2S1(=O)=O`, the “activity change, negative = cytotoxicity” value was 0.077% (inactive). `N[C@@H](Cc1c[nH]c2ccc(O)cc12)C(=O)O`: the “activity change, negative = cytotoxicity” value was -13.7% (inactive). Take `NCCc1cnc[nH]1`: the “activity change, negative = cytotoxicity” value was -10.5% (inactive). On to `Nc1nc2c(ncn2COC(CO)CO)c(=O)[nH]1`, for which the “activity change, negative = cytotoxicity” value was -5.48% (inactive). The same measure, in the same setting: then `Cc1cc(C(C)(C)C)cc(C)c1CC1=NCCN1`, with -24.4% (inactive); and `CN(Cc1cnc2nc(N)nc(N)c2n1)c1ccc(C(=O)N[C@@H](CCC(=O)O)C(=O)O)cc1`, with 22% (inactive); and `CCN1CCCC1CNC(=O)c1cc(S(=O)(=O)CC)c(N)cc1OC` (stereo not given), with -9.9% (inactive). As for `Cc1cnc(C(=O)NCCc2ccc(S(=O)(=O)NC(=O)NC3CCCCC3)cc2)cn1`, the “activity change, negative = cytotoxicity” value was -3.81% (inactive). Regarding `NCCCCCC(=O)O`, the “activity change, negative = cytotoxicity” value was 3.91% (inactive).

Consider `O=C(CCCN1CCC(O)(c2ccc(Cl)cc2)CC1)c1ccc(F)cc1`, for which the “activity change, negative = cytotoxicity” value is -14.8% (inactive). On to `COc1ccccc1OCC(O)CN1CCN(CC(=O)Nc2c(C)cccc2C)CC1` (stereo not given), for which the “activity change, negative = cytotoxicity” value was -21.8% (inactive). In the case of `CC[N+](CC)(CC)CCOc1cccc(OCC[N+](CC)(CC)CC)c1OCC[N+](CC)(CC)CC`, the “activity change, negative = cytotoxicity” value is 5.66% (inactive). In the case of `Cn1cnc2c1c(=O)[nH]c(=O)n2C`, the “activity change, negative = cytotoxicity” value is -0.364% (inactive). Consider `CCOC(=O)c1ncn2c1CN(C)C(=O)c1cc(F)ccc1-2`, for which the “activity change, negative = cytotoxicity” value is -13.1% (inactive). Take `CCC1(C)CC(=O)NC1=O` (stereo not given): the “activity change, negative = cytotoxicity” value is -14.4% (inactive).

As for `CN1CCN2c3ccccc3Cc3ccccc3C2C1` (stereo not given), the “activity change, negative = cytotoxicity” value is -25.3% (inactive).

For `CN1C2CCC1CC(OC(=O)C(CO)c1ccccc1)C2` (stereo not given), the compound was called inactive.
